# An excerpt weighted towards active compounds, which were near 6.7% of everything screened.
# MCF10A rerep – A quantitative high throughput screen for small molecules that induce DNA re-replication in MCF 10a normal breast cells; 350,000 compounds, 2.9% hits; Potency, µM (titrated, usually from 46.1 µM), for the others: at the highest dose activity, positive = re-replication, actives largely listed as activators; MCF 10A DNA re-replication, Hoechst nuclear intensity, 48 h; also: % of control where 0% means no effect; nearly all actives have a fitted effect of over 50% in size
# KB-3-1 tox – qHTS assay for MDR1-selective chemotherapeutics: Primary screen using the parental adenocarcinoma cell KB-3-1 | 400,000 compounds, 1.4% hits | KB-3-1 viability, CellTiter-Glo ATP luminescence, 72 h | Potency, µM (doses to about 46.1 µM), most hits filed as cytotoxic; also: % is scaled to controls: 0 for no effect and ±100 for the full control effect; nearly all actives have a fitted effect of over 60% in size
#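 Cytotoxicity measured as CellTiter-Glo luminescence after 72 h at 37 C. Compound titrations were pinned onto drug-naive KB-3-1 parental adenocarcinoma cells grown in DMEM with 10% FBS, and normalized data fitted to concentration-response curves.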
# PINK1 modulator – A Quantitative High throughput Screen to Identify Chemical Modulators of PINK1 Expression; PINK1 immunofluorescence, high-content cytometry, 24 h; AID 624263, 2012; 410,000 compounds, 0.2% hits; Potency, µM (series often up to 76.6 µM), without a hit: top-dose activation (PINK1 increase), usual class: activators; active = well fitted activation curve with a large enough effect; inconclusive = small, poorly fitted or top-dose-only effect; cell line not stated here; also: % of control where 0% means no effect; nearly all actives have a fitted effect of over 65% in size
#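 Readout is PINK1 immunofluorescence, quantified alongside mitochondrial, cell and nuclear markers by laser-scanning microplate cytometry. Cells from a stable line were exposed to compound titrations (5 concentrations) for 24 hours, with CCCP controls.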
# SW480 rereplic – A quantitative high throughput screen for small molecules that induce DNA re-replication in SW480 colon adenocarcinoma cells; SW480 DNA re-replication, Hoechst DNA content imaging, 48 h; Potency, µM (doses to about 46.1 µM), inactives show top-dose re-replication activation, most hits filed as activators; 340,000 compounds, 1.8% hits; AID 624297, 2012; also: % of control where 0% means no effect; nearly all actives have a fitted effect of over 55% in size
#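 Quantitative HTS format with DMSO vehicle controls; 48 hr drug incubation at 37 C, then 40 min Hoechst staining and scanning imager measurement at 405 nm excitation.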
# KB-V1 MDR tox – qHTS assay for MDR1-selective chemotherapeutics: Primary screen using the drug-selected MDR subline cells KB-V1; Potency, µM (top dose mostly 46.1 µM), usual class: cytotoxic; 400,000 compounds, 3.4% hits; AID 1347076, 2019; KB-V1 MDR cells viability, CellTiter-Glo, 72 h; also: % is scaled to controls: 0 for no effect and ±100 for the full control effect; nearly all actives have a fitted effect of over 60% in size
#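 KB-V1 cells (P-gp-expressing MDR subline of KB-3-1) in phenol-red-free DMEM with 10% FBS were exposed to library compounds over a concentration series for 72 h at 37 degrees C. Viability read by CellTiter-Glo luminescence; concentration-effect curves fitted after normalization.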
# Active calls of the source: *; i = inactive; ? = inconclusive; / = no result given; [ ] = another dose, or the depositor's remark. Unless noted, calls follow the shape of the dose curve; as a rule, active = well fitted curve in the direction sought with a large enough effect; inconclusive = small, poorly fitted or top-dose-only effect, or another doubt; inactive = no such curve, though single readings can be large; an effect the other way counts as inactive or inconclusive. Potency is read from the fitted curve at half-maximal effect.
SMILES,MCF10A rerep,KB-3-1 tox,PINK1 modulator,SW480 rereplic,KB-V1 MDR tox
Cc1ccsc1CCN1C(=O)N(c2ccccc2)C(=O)C1CC(=O)Nc1ccc(Cl)cc1 (centres undefined),/,i,4%,/,i
O=C(Nc1ncccc1O)c1ccc2c(c1)OCO2,2%,?,3%,-114%,i
CCOc1ccc(N2C(N)=NC(N)=NC2(C)C)cc1,7.3µM*,?,-1%,-5%,i
Cc1cc(NC(=O)CCC(=O)N(CC(=O)NC2CCCC2)c2ccc(C(C)C)cc2)no1,4%,i,3%,-9%,?
Cc1cc(C)cc(-n2c(C)cc(/C=N/NC(=O)c3ccncc3)c2C)c1,-28%,i,5%,24%[1.84 µM],i
CS/C(N)=N/N=C/c1cc(C)ccc1O,1%,i,1%,15µM*,i
CCOc1ccccc1N1CCN(C(=O)C2CSC3(C)CCC(=O)N23)CC1 (centres undefined),-6%,i,0%,-5%,18µM*
CC1(C)C2CC[C@]1(C)[C@@H](O)C2,-2%,/,/,1%,/
CC(=O)Nc1sc2c(c1C(c1ccncc1)N1CCOCC1)CCCC2 (centres undefined),-1%,i,3%,0%,i
CCCCn1nnnc1C(c1ccc(OC)cc1)N1CCN(C/C=C/c2ccccc2)CC1 (centres undefined),/,i,16%,/,i
O=[N+]([O-])c1cc(Cl)ccc1Nc1nc(Nc2ccc(Cl)cc2[N+](=O)[O-])nc(N2CCOCC2)n1,/,i,0%,/,i
CCCn1c(/C=C/c2ccccc2)nc2ccccc21,23µM*,i,1%,?,i
CC(Oc1ccccc1)C(=O)Nc1ccc(C(=O)OCc2cc(=O)n3ccsc3n2)cc1 (centres undefined),/,i,-3%,/,i
COc1cc(OC)c(OC)cc1CNC(=O)c1ccc(S(=O)(=O)N2CCCCC2)cc1,1%,i,0%,3%,7.3µM*
CCn1c2ccccc2c2cc(N)ccc21,?,i,7%,17%,i
COc1ccc(NC(=O)COc2ccccc2Cc2ccccc2)cc1S(N)(=O)=O,6%,16µM*,1%,-7%,10µM*
Cc1ccn2c(NC(=O)C(C)(C)Oc3ccc(Cl)cc3)c(-c3cccs3)nc2c1,?,26µM*,2%,0%,i
CCOc1ccc(N(CC(=O)Nc2ccccc2OCC)S(=O)(=O)c2c(C)noc2C)cc1,1.3µM*,3.3µM*,7%,5.8µM*,5.8µM*
COc1ccc(CNC(=O)c2ccc3ccccc3n2)cc1OC,8%,?,4%,-10%,7.3µM*
CC(=O)C(C(C)=O)c1c(Cl)c(O)c(O)c2c(C(=O)c3ccccc3)coc12,?,13µM*,16µM*,0%[9.22 µM],?
COc1ccccc1N1CCN(CCC(=O)Nc2ccc3c(c2)OCO3)CC1,-1%,i,-1%,-2%,21µM*
Cc1ccc(Cc2c(C3CCCCC3)nc3ccc(C)cn23)cc1,/,i,?,/,i
COc1ccc(-c2cn(-c3ccc(C)c(Cl)c3)c(=S)[nH]2)cc1OC,13%,16µM*,5%,-1%,i
Cc1ccccc1C(=O)N1CCN(c2ccc(NC(=S)NC(=O)c3cccs3)cc2)CC1,28%,?,1%,?,i
C=C1C=C(C)n2ncc(C(=O)Nc3ccccc3C(=O)OC)c2N1,/,?,0%,/,i
O=C1COc2ccccc2N1Cc1c(F)cccc1Cl,23µM*,i,0%,50%,i
O=C(NCC(c1ccco1)N1CCN(c2ccc(F)cc2)CC1)C1CCCCC1 (centres undefined),2%,i,-5%,-7%,?
